Measured values: PubChem BioAssay (Tox21)
Results filed as inconclusive are left out. The source made the active and inactive calls. Unless noted, calls come from the whole dose curve.

Tests used:
[1] = qHTS assay to identify small molecule agonists of the sonic hedgehog signaling (Shh) pathway (AID 1259368); note: nearly all actives have a fitted effect of over 15% in size; note: potency is the fitted concentration of half-maximal effect
Outline: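 Stable NIH/3T3 Gli1-Luc reporter clone; 24 hr cpd exposure after a 4 hr settling period; luminescence endpoint.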

[2] = qHTS assay to identify small molecule antagonists of the sonic hedgehog signaling (Shh) pathway (AID 1259369); note: nearly all actives have a fitted effect of over 45% in size; note: potency is the fitted concentration of half-maximal effect
Outline: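 Gli1 transcriptional reporter (firefly Luc) in NIH/3T3 background, conditioned-medium activated. 24hr exposure, luminescence endpoint.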

[3] = biological target: Estrogen receptor beta (Homo sapiens) (UniProt Q92731); test: qHTS assay to identify small molecule agonists of the estrogen receptor beta (ER-beta) signaling pathway (AID 1259377; active = well fitted activation curve with a large enough effect in the signal ratio in the repeat runs, not every such curve was filed as active; the % refers to the signal ratio)
Outline: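 A UAS-controlled beta-lactamase reporter in ER-beta-UAS-bla HEK293T cells reports receptor activation. Compounds act for 16 hr at 37C in 2% charcoal-stripped serum, and a FRET substrate is read by fluorescence after 2 hours.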

[4] = biological target: Estrogen receptor beta (Homo sapiens) (UniProt Q92731); test: qHTS assay to identify small molecule antagonists of the estrogen receptor beta (ER-beta) signaling pathway (AID 1259378; active = well fitted inhibition curve with a large enough effect in the signal ratio in the repeat runs, not every such curve was filed as active; the % refers to the signal ratio; note: potency is the fitted concentration of half-maximal effect)
Outline: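 Antagonist mode: compounds added to beta-lactamase reporter HEK293T ER-beta-UAS cells stimulated with E2 (1nM final), 16 hr at 37C. LiveBLAzer B/G FRET substrate, 2 hours room temperature, fluorescence read-out.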

[5] = qHTS assay to identify small molecule agonists of the androgen receptor (AR) signaling pathway in the presence of an antagonist - cell viability counter screen (AID 1259379; active = well fitted curve in the direction sought with a large enough effect in the repeat runs; an effect the other way counts as inactive or inconclusive; note: nearly all actives have a fitted effect of over 25% in size; note: potency is the fitted concentration of half-maximal effect)
Outline: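 Counter screen for cell viability run in parallel with the AR agonist-mode luciferase assay. MDA-kb2 cells were co-treated with nilutamide (3.0uM final) and compounds, then incubated 16 hr at 37C, and CellTiter-Fluor fluorescence was measured.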

[6] = qHTS assay to identify small molecule agonists of the estrogen receptor beta (ER-beta) signaling pathway - cell viability counter screen (AID 1259380; active = well fitted curve in the direction sought with a large enough effect in the repeat runs; an effect the other way counts as inactive or inconclusive; note: nearly all actives have a fitted effect of over 30% in size; note: potency is the fitted concentration of half-maximal effect)
Outline: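 In this qHTS counter screen, HEK293T cells carrying an ER-beta/UAS beta-lactamase reporter, grown in 2% charcoal-stripped FBS, received compound for 16 hr; ATP-based CellTiter-Glo luminescence was then read after 30 min at room temperature.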

[7] = biological target: Androgen receptor (Homo sapiens) (UniProt P10275); test: qHTS assay to identify small molecule agonists of the androgen receptor (AR) signaling pathway in the presence of an antagonist (AID 1259381); note: nearly all actives have a fitted effect of over 15% in size
Outline: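 AR antagonist background: nilutamide 3.0uM final. Cell line: MDA-kb2, MMTV-driven luciferase, responsive to both AR and GR. Exposure 16hr, 37C, no CO2; ONE-Glo luminescence.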

[8] = qHTS assay to identify small molecule antagonists of the estrogen receptor beta (ER-beta) signaling pathway - cell viability counter screen (AID 1259382; active = well fitted curve in the direction sought with a large enough effect in the repeat runs; an effect the other way counts as inactive or inconclusive; note: nearly all actives have a fitted effect of over 55% in size; note: potency is the fitted concentration of half-maximal effect)
Outline: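 HEK293T ER-beta-UAS-bla, 2% charcoal-stripped FBS; compounds + 1nM E2 16 hr 37C; CellTiter-Glo luminescence, 30 min RT.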

[9] = biological target: Estrogen receptor (Homo sapiens) (UniProt P03372); test: qHTS assay to identify small molecule agonists of the estrogen receptor alpha (ER-alpha) signaling pathway in the presence of an antagonist (AID 1259383); note: top concentration of the series differs between compounds; nearly all actives have a fitted effect of over 15% in size
Outline: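 ER-alpha agonism measured under antagonist challenge: 10.0nM ICI-182,780 (final) plus compound, 15 concentrations, 22hr, VM7Luc4E2 ERE-luciferase cells. Read by luminescence.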

[10] = qHTS assay to identify small molecule agonists or antagonists of the thyroid stimulating hormone receptor (TSHR) signaling pathway - wild type cell line counter screen (AID 1259384)
Outline: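 Counter screen in untransfected Hek293: compounds (15-point titration, triplicate) plus phosphodiesterase inhibitor Ro20-1724 added after 18 h plating; 30 min RT. Intracellular cAMP via competitive d2/cryptate immunoassay, 1 h incubation.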

[11] = biological target: Thyrotropin receptor (Homo sapiens) (UniProt P16473); test: qHTS assay to identify small molecule antagonists of the thyroid stimulating hormone receptor (TSHR) signaling pathway (AID 1259385); note: nearly all actives have a fitted effect of over 20% in size
Outline: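 Antagonist mode: compound-treated TSHR-expressing HEK293 cells were stimulated with 1.5 ng/mL TSH (final) in presence of Ro20-1724 for 30 min at RT. HTRF cAMP detection after 1 h; each compound tested at 15 concentrations, triplicate.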

[12] = qHTS assay to identify small molecule agonists of the estrogen receptor alpha (ER-alpha) signaling pathway in the presence of an antagonist - cell viability counter screen (AID 1259386; active = well fitted curve in the direction sought with a large enough effect in the repeat runs; an effect the other way counts as inactive or inconclusive;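 note: series mostly up to about 92 µM; cells exposed to compounds for 22 h at 37 °C before the viability read; nearly all actives have a fitted effect of over 30% in size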)
Outline: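 Steps: 5-day stripped-FBS culture; seed and incubate 24hr; add ICI-182,780 (10.0nM final); pin 15-point compound titration; incubate 22hr at 37C; add CellTiter-Fluor at 21hr; read fluorescence.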

[13] = biological target: Progesterone receptor (Homo sapiens) (UniProt P06401); test: qHTS assay to identify small molecule agonists of the progesterone receptor (PR) signaling pathway (AID 1346784); note: nearly all actives have a fitted effect of over 30% in size
Outline: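 Agonist mode, quantitative HTS format in a HEK 293T line expressing a UAS-controlled beta-lactamase reporter; 16 hr compound exposure at 37C in 2% charcoal-stripped FBS, then LiveBLAzer B/G FRET fluorescence.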

[14] = biological target: Progesterone receptor (Homo sapiens) (UniProt P06401); test: qHTS assay to identify small molecule antagonists of the progesterone receptor (PR) signaling pathway (AID 1346795; active = well fitted inhibition curve with a large enough effect in the signal ratio in the repeat runs, not every such curve was filed as active; the % refers to the signal ratio; note: potency is the fitted concentration of half-maximal effect)
Outline: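 HEK293T PR-UAS-bla reporter cells in charcoal-stripped serum (2%) received compound after a 6 hr settling period, followed by R5020 agonist at 1 nM final; 16 hr incubation preceded the FRET substrate step and fluorescence measurement.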

[15] = qHTS assay to identify small molecule antagonists of the progesterone receptor (PR) signaling pathway - cell viability counter screen (AID 1346798; active = well fitted curve in the direction sought with a large enough effect in the repeat runs; an effect the other way counts as inactive or inconclusive; note: nearly all actives have a fitted effect of over 50% in size; note: potency is the fitted concentration of half-maximal effect)
Outline: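 Same-well multiplex: after 16 hr at 37C with compound and R5020 stimulation, HEK293T cells carrying a UAS-bla reporter received LiveBLAzer substrate (2 hr RT), then CellTiter-Glo (30 min RT) for luminescent viability.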

[16] = qHTS assay to identify small molecule agonists of the progesterone receptor (PR) signaling pathway - cell viability counter screen (AID 1346799); note: nearly all actives have a fitted effect of over 45% in size
Outline: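 Counter screen for cytotoxicity: compound-treated PR-UAS-bla HEK293T cells (16 hr, 37C, 5% CO2) were assayed with CellTiter-Glo, luminescence measured after 30 min at room temperature.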

[17] = qHTS assay to identify small molecule antagonists of the TGF-beta/Smad signaling pathway - cell viability counter screen (AID 1346824; active = well fitted curve in the direction sought with a large enough effect in the repeat runs; an effect the other way counts as inactive or inconclusive; note: nearly all actives have a fitted effect of over 50% in size)
Outline: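 Cytotoxicity counter-screen run in the same wells as the beta-lactamase Smad reporter read: CellTiter-Glo luminescence after 30 min at room temperature. HEK 293T SBE-bla cells had 5 hr compound exposure at 37 C with TGF-beta1 (0.25 ng/mL stock).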

[18] = qHTS assay to identify small molecule agonists of the TGF-beta/Smad signaling pathway (AID 1346859; active = well fitted activation curve with a large enough effect in the signal ratio in the repeat runs, not every such curve was filed as active; the % refers to the signal ratio; note: series mostly up to about 77 µM)
Outline: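 Smad-responsive beta-lactamase reporter cells (HEK 293T) received compounds from DMSO stocks after overnight attachment, were incubated 5 hr, then treated 2 hr with FRET substrate before dual-emission fluorescence measurement (405 nm excitation).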

[19] = biological target: Thyrotropin-releasing hormone receptor (Homo sapiens) (UniProt P34981); test: qHTS assay to identify small molecule antagonists of the thyrotropin-releasing hormone receptor (TRHR) signaling pathway (AID 1346877; active = well fitted inhibition curve with a large enough effect in the repeat runs, not every such curve was filed as active; note: series mostly up to about 51 µM)
Outline: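 Human TRHR in HEK293 cells; inhibition of the intracellular calcium rise triggered by 1 nM TRH was followed by fluorescence over 3 min. Compounds were run at 15 concentrations, three replicates each.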

[20] = qHTS assay to identify small molecule agonists of the TGF-beta/Smad signaling pathway - cell viability counter screen (AID 1346829; active = well fitted curve in the direction sought with a large enough effect in the repeat runs; an effect the other way counts as inactive or inconclusive; note: top concentration of the series differs between compounds; nearly all actives have a fitted effect of over 45% in size)
Outline: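 After overnight seating at 37 C and 5% CO2, reporter cells got compounds for 5 hr and FRET substrate for 2 hr; cell viability then came from CellTiter-Glo luminescence.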

Measured: Potency

Chain of Estrogen receptor (Homo sapiens) (P03372 whole entry, looked up): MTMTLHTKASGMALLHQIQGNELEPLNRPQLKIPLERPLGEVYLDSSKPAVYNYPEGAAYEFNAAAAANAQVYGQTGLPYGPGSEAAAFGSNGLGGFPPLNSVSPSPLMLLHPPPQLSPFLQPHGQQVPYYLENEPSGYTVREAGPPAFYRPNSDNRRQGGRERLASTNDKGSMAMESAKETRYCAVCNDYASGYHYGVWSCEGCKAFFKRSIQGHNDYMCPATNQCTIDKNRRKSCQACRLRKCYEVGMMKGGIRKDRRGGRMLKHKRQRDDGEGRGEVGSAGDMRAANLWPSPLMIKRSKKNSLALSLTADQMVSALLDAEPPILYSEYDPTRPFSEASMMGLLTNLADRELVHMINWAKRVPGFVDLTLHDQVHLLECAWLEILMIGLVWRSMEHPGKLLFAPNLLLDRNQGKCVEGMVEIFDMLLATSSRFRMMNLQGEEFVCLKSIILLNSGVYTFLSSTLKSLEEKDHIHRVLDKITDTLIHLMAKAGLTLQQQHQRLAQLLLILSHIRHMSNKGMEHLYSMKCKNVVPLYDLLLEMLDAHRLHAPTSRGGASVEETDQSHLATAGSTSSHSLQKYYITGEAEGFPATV
Chain of Thyrotropin-releasing hormone receptor (Homo sapiens) (P34981 whole entry, looked up): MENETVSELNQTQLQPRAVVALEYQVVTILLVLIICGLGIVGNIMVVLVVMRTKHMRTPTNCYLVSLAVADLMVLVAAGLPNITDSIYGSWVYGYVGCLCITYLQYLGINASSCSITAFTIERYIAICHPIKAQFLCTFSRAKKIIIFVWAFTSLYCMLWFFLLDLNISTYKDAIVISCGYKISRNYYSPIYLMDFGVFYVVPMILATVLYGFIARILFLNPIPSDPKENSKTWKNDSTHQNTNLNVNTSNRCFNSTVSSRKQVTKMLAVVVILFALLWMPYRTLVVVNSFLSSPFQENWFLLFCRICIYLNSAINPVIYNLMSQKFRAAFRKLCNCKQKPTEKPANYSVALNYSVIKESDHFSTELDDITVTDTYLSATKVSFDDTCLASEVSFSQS
Chain of Estrogen receptor beta (Homo sapiens) (Q92731 whole entry, looked up): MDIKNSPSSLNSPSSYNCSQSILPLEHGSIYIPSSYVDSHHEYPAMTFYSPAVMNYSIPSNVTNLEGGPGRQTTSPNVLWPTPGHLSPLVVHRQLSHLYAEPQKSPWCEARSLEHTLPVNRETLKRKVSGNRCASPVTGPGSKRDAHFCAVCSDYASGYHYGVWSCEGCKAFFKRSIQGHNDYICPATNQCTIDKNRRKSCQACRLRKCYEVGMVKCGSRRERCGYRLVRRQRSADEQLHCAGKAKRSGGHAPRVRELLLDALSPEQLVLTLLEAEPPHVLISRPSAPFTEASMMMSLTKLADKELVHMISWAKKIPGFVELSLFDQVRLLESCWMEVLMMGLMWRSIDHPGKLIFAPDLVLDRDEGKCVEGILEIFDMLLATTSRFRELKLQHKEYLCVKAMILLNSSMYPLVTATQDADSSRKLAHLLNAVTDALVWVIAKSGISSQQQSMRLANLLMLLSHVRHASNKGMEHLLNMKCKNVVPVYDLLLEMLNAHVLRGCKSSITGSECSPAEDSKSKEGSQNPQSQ
Chain of Androgen receptor (Homo sapiens) (P10275 whole entry, looked up): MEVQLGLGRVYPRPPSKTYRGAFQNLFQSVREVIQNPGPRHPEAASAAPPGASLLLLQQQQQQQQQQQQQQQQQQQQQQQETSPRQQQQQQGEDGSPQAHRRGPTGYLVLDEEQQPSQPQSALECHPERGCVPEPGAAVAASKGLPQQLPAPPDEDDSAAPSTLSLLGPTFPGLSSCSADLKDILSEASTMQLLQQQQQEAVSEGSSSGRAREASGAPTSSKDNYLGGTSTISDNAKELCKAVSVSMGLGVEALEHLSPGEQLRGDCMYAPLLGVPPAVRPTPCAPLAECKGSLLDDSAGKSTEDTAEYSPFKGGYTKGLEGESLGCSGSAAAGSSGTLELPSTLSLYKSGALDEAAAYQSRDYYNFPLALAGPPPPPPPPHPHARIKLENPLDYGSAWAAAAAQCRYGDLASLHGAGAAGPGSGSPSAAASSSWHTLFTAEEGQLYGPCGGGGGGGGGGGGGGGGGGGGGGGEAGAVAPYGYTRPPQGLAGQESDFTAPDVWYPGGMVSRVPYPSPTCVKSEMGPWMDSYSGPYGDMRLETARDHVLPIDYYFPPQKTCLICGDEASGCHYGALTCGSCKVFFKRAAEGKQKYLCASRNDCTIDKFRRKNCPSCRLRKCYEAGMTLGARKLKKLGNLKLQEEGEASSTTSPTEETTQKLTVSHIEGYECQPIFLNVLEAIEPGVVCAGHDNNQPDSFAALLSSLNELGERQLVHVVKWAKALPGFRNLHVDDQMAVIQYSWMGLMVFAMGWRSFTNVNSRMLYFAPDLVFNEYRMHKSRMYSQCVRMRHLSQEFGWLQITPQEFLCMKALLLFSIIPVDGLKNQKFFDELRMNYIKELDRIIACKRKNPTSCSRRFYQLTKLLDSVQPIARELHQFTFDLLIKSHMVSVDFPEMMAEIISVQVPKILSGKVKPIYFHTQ
Chain of Thyrotropin receptor (Homo sapiens) (P16473 whole entry, looked up): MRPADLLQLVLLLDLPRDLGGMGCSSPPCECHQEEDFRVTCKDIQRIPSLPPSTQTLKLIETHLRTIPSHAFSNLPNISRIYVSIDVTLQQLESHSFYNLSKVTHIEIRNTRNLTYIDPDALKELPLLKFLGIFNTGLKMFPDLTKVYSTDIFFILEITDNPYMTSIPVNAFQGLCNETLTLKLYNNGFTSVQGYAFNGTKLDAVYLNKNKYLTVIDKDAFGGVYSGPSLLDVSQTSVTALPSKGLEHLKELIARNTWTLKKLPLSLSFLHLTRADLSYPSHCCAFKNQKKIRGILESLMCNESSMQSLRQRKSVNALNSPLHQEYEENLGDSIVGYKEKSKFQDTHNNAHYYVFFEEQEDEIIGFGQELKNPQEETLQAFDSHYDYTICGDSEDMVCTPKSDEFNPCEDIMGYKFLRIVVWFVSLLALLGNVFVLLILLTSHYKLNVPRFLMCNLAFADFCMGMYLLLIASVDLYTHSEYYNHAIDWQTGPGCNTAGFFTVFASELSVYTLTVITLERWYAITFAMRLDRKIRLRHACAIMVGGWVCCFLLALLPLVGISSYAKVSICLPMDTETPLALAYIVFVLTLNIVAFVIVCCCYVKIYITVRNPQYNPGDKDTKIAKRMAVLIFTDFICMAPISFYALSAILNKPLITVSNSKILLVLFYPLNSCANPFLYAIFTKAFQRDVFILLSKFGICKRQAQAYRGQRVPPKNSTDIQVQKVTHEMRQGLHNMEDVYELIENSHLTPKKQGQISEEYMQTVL
Chain of Progesterone receptor (Homo sapiens) (P06401 whole entry, looked up): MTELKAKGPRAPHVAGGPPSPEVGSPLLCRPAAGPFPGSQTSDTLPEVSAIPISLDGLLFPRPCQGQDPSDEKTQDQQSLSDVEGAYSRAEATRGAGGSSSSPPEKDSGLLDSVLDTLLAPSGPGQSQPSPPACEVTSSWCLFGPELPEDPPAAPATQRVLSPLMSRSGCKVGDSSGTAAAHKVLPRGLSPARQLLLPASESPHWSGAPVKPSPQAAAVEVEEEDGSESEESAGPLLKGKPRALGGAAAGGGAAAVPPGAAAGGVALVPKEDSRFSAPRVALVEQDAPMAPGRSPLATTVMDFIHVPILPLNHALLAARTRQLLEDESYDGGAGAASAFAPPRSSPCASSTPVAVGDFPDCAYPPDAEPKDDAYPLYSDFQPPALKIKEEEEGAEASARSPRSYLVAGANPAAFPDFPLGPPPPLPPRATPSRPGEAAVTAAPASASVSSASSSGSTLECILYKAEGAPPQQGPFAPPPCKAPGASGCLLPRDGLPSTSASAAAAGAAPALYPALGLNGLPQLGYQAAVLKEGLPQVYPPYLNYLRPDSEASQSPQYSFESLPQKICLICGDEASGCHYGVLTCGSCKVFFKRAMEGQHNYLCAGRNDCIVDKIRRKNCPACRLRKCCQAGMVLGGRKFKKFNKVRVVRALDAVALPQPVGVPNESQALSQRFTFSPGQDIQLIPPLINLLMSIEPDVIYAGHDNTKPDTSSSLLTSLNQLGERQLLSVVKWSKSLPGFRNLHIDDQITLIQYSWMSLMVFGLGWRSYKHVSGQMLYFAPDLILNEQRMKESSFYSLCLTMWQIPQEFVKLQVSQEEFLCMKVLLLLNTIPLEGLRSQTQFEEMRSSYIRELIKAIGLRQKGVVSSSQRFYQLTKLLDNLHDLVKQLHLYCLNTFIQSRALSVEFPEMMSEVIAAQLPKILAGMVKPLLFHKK

Cc1cc(C)cc(N)c1
not listed: [20]
inactive: all other assays above

O=C(Cn1ccnc1[N+](=O)[O-])NCCO
inactive: all assays above

C[C@@H](O)[C@H]1C(=O)N2C(C(=O)O)=C([C@H]3CCCO3)S[C@H]12
not listed: [8] | [13] | [14]
inactive: all other assays above

C[C@H]1C[C@H](O)c2ccsc2S1(=O)=O
not listed: [8] | [17]
inactive: all other assays above

CCc1ccccc1
not listed: [7] | [13] | [14] | [20]
inactive: all other assays above

C=C(C)C(=O)OCCOCCOC(=O)C(=C)C
not listed: [7] | [10] | [11] | [13] | [14]
inactive: all other assays above

CO[C@]1(NC(=O)CSC(F)F)C(=O)N2C(C(=O)O)=C(CSc3nnnn3CCO)CO[C@H]21
not listed: [7] | [14]
inactive: all other assays above

O=C1Cc2cc(Cl)ccc2N1
not listed: [14]
inactive: all other assays above

CCC1CO1 (stereo not given)
not listed: [3] | [7] | [9] | [13] | [19]
inactive: all other assays above

CS(=O)(=O)c1ccc(-c2cn3ccccc3n2)cc1
active: [1] 11.9 µM | [2] 33.5 µM | [15] 29.8 µM
not listed: [4] | [6] | [8] | [14] | [16]
inactive: all other assays above

Clc1cc(Cl)nc(Cl)n1
not listed: [5] | [7] | [9] | [17] | [20]
inactive: all other assays above

CC1(CN2CCC(n3c(=O)[nH]c4ccccc43)CC2)OCc2ccccc2-n2cccc21 (stereo not given)
active: [2] 23.7 µM | [5] 29.8 µM | [6] 23.7 µM | [8] 29.8 µM
inactive: [1] | [3] | [9] | [10] | [11] | [12] | [17] | [20] | [18]

Clc1ccc(Nc2nnc(Cc3ccncc3)c3ccccc23)cc1
active: [2] 1.19 µM | [4] 13.3 µM | [14] 26.6 µM
not listed: [6] | [7] | [13] | [15] | [16] | [17] | [19]
inactive: all other assays above

C=C/C(C)=C/C/C=C(\C)CCC=C(C)C
active: [2] 27.3 µM
not listed: [4] | [6] | [7] | [17]
inactive: all other assays above

C=CC(C)(CCC=C(C)C)OC(=O)CC(C)C (stereo not given)
not listed: [3] | [7] | [12] | [13] | [14]
inactive: all other assays above

Nc1cccc2c1CN(C1CCC(=O)NC1=O)C2=O (stereo not given)
not listed: [3] | [7] | [17] | [20]
inactive: all other assays above
